# High-throughput results deposited in PubChem by National Center for Advancing Translational Sciences (NCATS).
# This is a sample that favours compounds with a hit; in the whole collection about 6.7% have one here.
# PINK1 expr mod: modulators of PINK1 expression | PINK1 immunofluorescence, high-content cytometry, 24 h | Potency, µM (highest dose often 76.6 µM), for the others: top-dose activation (PINK1 increase), actives largely listed as activators | 0.2% of 410,000 active; active = well fitted activation curve with a large enough effect; inconclusive = small, poorly fitted or top-dose-only effect; cell line not stated here; also: % of control where 0% means no effect; nearly all actives have a fitted effect of over 65% in size
#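 PINK1 protein, normally rapidly degraded, was detected by immunofluorescence after 24 hour compound treatment of a stable cell line. Titration data (5 concentrations) came from laser-scanning cytometry, with CCCP-treated wells as controls.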
# MCF10A rereplic: induces DNA re-replication in MCF 10a normal breast cells. MCF 10A DNA re-replication, Hoechst nuclear intensity, 48 h. Potency, µM (doses to about 46.1 µM), for inactives: top-dose activity, positive = re-replication, usual class: activators. 2.9% of 350,000 active; also: % of control where 0% means no effect; nearly all actives have a fitted effect of over 50% in size
# KB-3-1 cytotox: KB-3-1 parental cell cytotoxicity; KB-3-1 viability, CellTiter-Glo ATP luminescence, 72 h; AID 1347075; Potency, µM (top dose mostly 46.1 µM), actives largely listed as cytotoxic; 1.4% of 400,000 active; also: % is scaled to controls: 0 for no effect and ±100 for the full control effect; nearly all actives have a fitted effect of over 60% in size
#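 Cytotoxicity measured as CellTiter-Glo luminescence after 72 h at 37 C. Compound titrations were pinned onto drug-naive KB-3-1 parental adenocarcinoma cells grown in DMEM with 10% FBS, and normalized data fitted to concentration-response curves.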
# SW480 rerep: DNA re-replication induction in SW480 cells; SW480 DNA re-replication, Hoechst DNA content imaging, 48 h; Potency, µM (doses to about 46.1 µM), without a hit: at the highest dose re-replication activation, actives largely listed as activators; 1.8% of 340,000 active; AID 624297; also: % of control where 0% means no effect; nearly all actives have a fitted effect of over 55% in size
#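 Hoechst fluorescence of nuclei (405 nm excitation, 500-530 nm emission) measured by plate-scanning imager after 48 hr compound exposure at 37 C; re-replication scored as increased number of nuclei with elevated intensity.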
# KB-V1 cytotox: kills drug-selected multidrug resistant KB-V1 cells. KB-V1 MDR cells viability, CellTiter-Glo, 72 h. Potency, µM (doses to about 46.1 µM), most hits filed as cytotoxic. 3.4% of 400,000 active; also: % is scaled to controls: 0 for no effect and ±100 for the full control effect; nearly all actives have a fitted effect of over 60% in size
#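 qHTS viability screen in drug-selected KB-V1 MDR cells: 72 h compound treatment at 37 degrees C, ATP luminescence end point.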
# * = called active by the depositor; i = inactive; u = inconclusive; x = no result shown; ! = a repeat was not active; [ ] = dose if it differs, or a comment. Unless noted, calls follow the shape of the dose curve; as a rule, active = well fitted curve in the direction sought with a large enough effect; inconclusive = small, poorly fitted or top-dose-only effect, or another doubt; inactive = no such curve, though single readings can be large; an effect the other way counts as inactive or inconclusive. Potency is read from the fitted curve at half-maximal effect.
SMILES,PINK1 expr mod,MCF10A rereplic,KB-3-1 cytotox,SW480 rerep,KB-V1 cytotox
CNC(=O)CN1C(=O)c2cccc3cccc1c23,-1%,-1%,i,-3%,i
Cc1sc(NC(=O)c2ccccc2)c(C(c2ccc(Cl)cc2)N2CCN(CCO)CC2)c1C (stereo not drawn),-1%,u,21µM*,24%,u
COc1cccc(Nc2ncccc2C(=O)Nc2ccccc2)c1,6%,23µM*,i,u,i
Cc1cc(C)cc(NC(=S)Nc2cccc3cnccc23)c1,-1%,u,i,0%,i
CC(c1ccccc1)N1C(=O)c2cccnc2C1=O (stereo not drawn),-1%,u,i,-4%,i
COc1ccc(C(=O)N2CCC(c3ccncc3)CC2)cc1OC,-1%,x,i,x,i
COc1ccc(CCN2C(=O)CSC2=S)cc1OC,-1%,12µM*,6.5µM*,15µM*,5.8µM*
O=C(NN=C1CCCC1)c1[nH]c2ccc(Cl)cc2c1-c1ccccc1,-3%,2.9µM*,i,u,u
COCCCNC(=O)CSc1nc(-c2cccc(F)c2)[nH]c1-c1ccccc1,1%,x,i,x,i
COc1ccc([N+](=O)[O-])cc1COc1cc(C)cc2oc(=O)cc(-c3ccccc3)c12,7%,12µM*,21µM*,u,6.5µM*
CCOc1cc2sc(N3CCC(C(=O)Nc4ccccc4C(=O)OC)CC3)nc2cc1Br,0%,x,i,x,i
Cc1ccc2nc(C3CCCCC3)c(Cc3ccsc3)n2c1,25%,x,u,x,16µM*
CCOc1cc(C)c(S(=O)(=O)NC2CCCCC2)cc1C,13%,-2%,u,-1%,u
CSc1nnc(C)c(/C=C/Nc2ccc(F)cc2F)n1,1%,18µM*,i,20%,u
CCOC(=O)Cc1csc(NC(=O)c2ccc(S(=O)(=O)N3CCCCC3)cc2)n1,-6%[38.3 µM],5%,i,-5%,15µM*
COCCNc1nc2c(c(=O)n(C)c(=O)n2C)n1Cc1cccc(C)c1,-1%,7%,u,1%,i
CC(C)(C)n1cnc2cc(NCc3cccs3)ccc21,1%,2%,i,-2%,u
CN(C)c1ccc(/C=C/c2ccnc3ccc4ccccc4c23)cc1,x,x,1.6µM*,x,i
CCOC(=O)c1cccc(NC(=O)CSc2nc3ccccc3c(=O)n2CCOC)c1,5%[38.3 µM],25%,i,-1%,4.6µM*
CC(O)CNc1ccc(-c2nn(C)c(=O)c3ccccc23)cc1[N+](=O)[O-] (stereo not drawn),0%,4%,9.2µM*,-4%,6.5µM*
CCOc1ccc(C(=O)NCC(=O)N2CC=C(c3ccccc3)CC2)cc1OCC,0%,8%,i,0%,i
COc1cccc(CNC(=O)COC(=O)c2cc([N+](=O)[O-])ccc2N2CCCC2)c1,-1%,2%,i,-9%,7.3µM*
O=c1c2ccccc2sn1-c1nccs1,4%,16µM*,i,u,i
Cc1ccc(C(=O)Nc2cccc([N+](=O)[O-])c2)cc1S(=O)(=O)Nc1ccc(C(=O)O)cc1,2%,u,i,1%,i
Cn1ccnc1C(=O)c1cc(SCC(=O)NCc2ccccc2)nc2ccccc12,3%,15µM*,u,u,u
SMILES,PINK1 expr mod,MCF10A rereplic,KB-3-1 cytotox,SW480 rerep,KB-V1 cytotox
O=C(Nc1ccccc1Cl)c1ccc(=O)[nH]n1,-2%,9%,7.3µM*,u,8.2µM*
CCn1cc(C(=O)NCc2ccccc2OC)c(=O)c2cc(S(=O)(=O)N3CCCCC3)ccc21,1%,x,i,x,u
CCOC(=O)N1CCN(S(=O)(=O)c2ccc(C(=O)Nc3nnc(C4CC4)o3)cc2)CC1,1%,u,i,12%,i
CC(=O)C1CCC2C3CC=C4CC(SC(=N)N)CCC4(C)C3CCC12C (stereo not drawn),-5%,u,u,u,23µM*
Nc1ccc(CSc2ccc(Cl)cc2)c(Cl)c1,14%,21µM*,i,u,i
CC(C)(C)CC(C)(C)NCC(O)COc1ccc2c(c1)CCC2 (stereo not drawn),6%,u,21µM*,u,u
CCOc1ccc(-c2cc(C)n3nc(C(=O)Nc4cc(Cl)ccc4O)cc3n2)cc1,3%,x,i,x,i
Cc1cc(N2CCN(c3ccc([N+](=O)[O-])c4cccnc34)CC2)c2ccccc2n1,u,u,16µM*,9%,u
Cc1ccccc1Cn1ccc(NC(=O)c2nn(C)cc2[N+](=O)[O-])n1,-1%,6.5µM*,i,10µM*,u
O=C(Nc1ccon1)c1ccc2c(c1)OCO2,4%[38.3 µM],16%,i,-9%,i
COC(=O)c1ccc(N2CCN(C)CC2)c(NC(=O)c2cc3ccccc3o2)c1,3%,1%,i,-4%,3.3µM*
COCCNc1nc(Nc2ccc(C#N)cc2)c2sccc2n1,4%,x,i,x,i
COc1ccc(N2CCN(C(=O)CN(Cc3ccccc3)S(C)(=O)=O)CC2)cc1,-3%[38.3 µM],-7%,i,-4%,i
COc1ccc(OC)c(Nc2cc(C)c3ccccc3n2)c1,7%,u,i,28%,i
COc1cccc(C#CC2=CC(=O)C[C@H](c3ccc(F)cc3)C2)c1,0%,x,u,x,i
O=C(CSc1nc2cc3ccccc3cc2[nH]1)Nc1ccc(F)cc1,3%,1%,i,0%,16µM*!
Cc1ccc(NC(=S)c2ccncc2)c(C)c1,-1%,u,i,u,u
Cc1ccc(C)c(S(=O)(=O)N2CCN(C(=O)Cc3sc(C)nc3-c3ccc(F)cc3)CC2)c1,2%,42%,u,2%,23µM*
CCc1cc(C(=O)c2ccccc2OC)c(N)s1,x,-11%,i,2%,u
Cc1ccc(S(=O)(=O)N2[C@@H](CO)CO[C@H]2CC(=O)c2ccccc2)cc1,x,x,i,x,i
COc1ccc(CCNC(=O)c2cccc3c2C(=O)N(C2CCCCC2)C3)cc1OC,2%,13%,i,-7%,18µM*
O=C(Nc1ccc2c(c1)nc1n2CCN(Cc2ccccc2)C1)NC1CCCCC1,10µM*,2%,i,-3%,i
CCCCn1c2c(c(=N)c3c1CCC3)CCC2,0%,2%,4.1µM*,-3%[9.22 µM],i
